# Source: PubChem (Sanford-Burnham Center for Chemical Genomics)
# CYP2C9 inhib: blockers of cytochrome P450 2C9 activity – biochemical, luminescence, ADME assay, primary screen | inhibition, % at 5 µM | P11712 | AID 777, 2007 | CYP2C9 Supersomes, luciferin-H conversion | 20% of 96,000 active;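 active = blocking of liver enzyme CYP2C9 beyond about 50% at 5 µM, limit read from the data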
# Target sequence (P11712 whole entry, looked up): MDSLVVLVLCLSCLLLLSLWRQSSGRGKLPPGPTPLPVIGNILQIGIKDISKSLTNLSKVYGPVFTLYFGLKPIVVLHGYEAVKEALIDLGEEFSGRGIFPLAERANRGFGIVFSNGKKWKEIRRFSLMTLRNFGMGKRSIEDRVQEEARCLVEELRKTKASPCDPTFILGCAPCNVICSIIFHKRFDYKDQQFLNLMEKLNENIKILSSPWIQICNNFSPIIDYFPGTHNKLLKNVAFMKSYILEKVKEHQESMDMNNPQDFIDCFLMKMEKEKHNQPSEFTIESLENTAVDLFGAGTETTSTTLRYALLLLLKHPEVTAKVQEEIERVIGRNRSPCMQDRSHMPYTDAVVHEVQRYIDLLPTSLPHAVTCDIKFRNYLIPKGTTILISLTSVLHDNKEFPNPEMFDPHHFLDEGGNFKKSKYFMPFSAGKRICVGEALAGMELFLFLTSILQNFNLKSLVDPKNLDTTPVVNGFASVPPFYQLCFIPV
# CYP2C19 inhib: blockers of cytochrome P450 2C19 activity – biochemical, luminescence, ADME assay, primary screen; AID 778, 2007; inhibition, % at 5 µM; CYP2C19 Supersomes, luciferin-H EGE luminescence, 30 min; P33261; 21% of 96,000 active;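 active = CYP2C19 inhibition above a set limit at 5 µM in the primary screen, cut at about 50% in these data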;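 note: plate controls were negative control wells for no effect and 2.5 mM tranylcypromine positive control for full effect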
# CYP2C9 act: human CYP2C9 activators, primary screen, biochemical, luminescence; recombinant CYP2C9, luciferin-H conversion; stronger effect = higher value; factor 1 = untreated enzyme, 0 = blocked; activation factor at 5 µM; 1.4% of 96,000 active;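 active = activation factor of 2 or more for CYP2C9 at a 5 µM dose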;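 note: 0 = sulfaphenazole-blocked wells and 1 = vehicle-only wells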
# CYP2C19 act: human CYP2C19 activators, primary screen, biochemical, luminescence; 96,000 tested, under 10 active; activation factor at 5 µM; recombinant CYP2C19, luciferin-H EGE luminescence; stronger effect = higher value; 0 = fully inhibited enzyme, 1 = untreated enzyme; Cytochrome P450 2C19 (Homo sapiens), P33261;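 active = activation factor of at least 2 at 5 µM in the primary screen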;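 note: 0 = wells with 2.5 mM tranylcypromine and 1 = vehicle-only wells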
# * marks the source's active call; other numbers are inactive results; · = not tested or not shown. This is a sample that favours compounds with a hit; in the whole collection about 31% have one here.
SMILES,CYP2C9 inhib,CYP2C19 inhib,CYP2C9 act,CYP2C19 act
Cn1c(SCC(=O)c2ccccc2)nnc1-c1cnccn1,8,40,0.9,0.6
Cc1ccc(OCc2nnc(SCC(=O)Nc3ccc4c(c3)OCCO4)n2Cc2ccco2)cc1,69*,44,0.3,0.6
COc1ccc(-c2nc(CSCC(=O)N3CCN(c4cccc(C)c4)C(C)C3)c(C)o2)cc1OC (stereo unspecified),37,73*,0.6,0.3
COc1ccc(C)cc1S(=O)(=O)N1CCC(C(=O)NCCC2=CCCCC2)CC1,-212,36,3.1*,0.6
O=C(Cn1nc(-c2cccc([N+](=O)[O-])c2)c2ccccc2c1=O)Nc1cccnc1,75*,0,0.2,1
COc1ccccc1OCC(=O)N1CCN(c2ccccc2OC)CC1,30,40,0.7,0.6
O=C(Nc1ccc(F)cc1)C1CCCCC1,14,37,0.9,0.6
CCCCN(C)C/C(O)=C(\C#N)c1nc(-c2ccccc2)cs1,-3,17,1,0.8
FC(F)(F)c1nnc2ccc(N3CCOCC3)nn12,-18,-20,1.2,1.2
Cc1cc(C)cc(-n2cnc3cc(C(=O)O)ccc32)c1,17,8,0.8,0.9
CSc1nc2ccc(S(=O)(=O)NC3CCCCC3)cc2s1,31,74*,0.7,0.3
CCCCCC(=O)Nc1ccc2oc(-c3cncc(Br)c3)nc2c1,8,46,0.9,0.5
CCOc1ccccc1C1CC(=O)Nc2cc(OC)c(OC)c(OC)c21 (stereo unspecified),-1,8,1,0.9
Cc1ccc(N2CCCn3c2nc2c3c(=O)n(CC(=O)OCc3ccccc3)c(=O)n2C)cc1C,55*,22,0.4,0.8
N#C/C(=C\Nc1ccc2c(c1)OCCO2)c1nc2ccccc2[nH]1,0,24,1,0.8
CN(C)c1oc(-c2ccc(OCc3ccc(Cl)cc3)cc2)nc1C#N,-27,27,1.3,0.7
O=C(NCc1ccccc1)NC(=O)c1ccccc1,5,37,1,0.6
Cc1ccc(-n2c(C)nc3c(cnn3-c3ccccc3Cl)c2=O)cc1C,15,59*,0.9,0.4
Cc1nc(NC2=NCN(CCc3ccccc3)CN2)nc2ccccc12,-27,-19,1.3,1.2
C=CCn1cnc2scc(-c3ccc(C)cc3)c2c1=O,65*,92*,0.3,0.1
C=C(C)c1nc(N)nc(N)n1,3,-2,1,1
COC(=O)C1=CN(CC2CCCO2)C=C(C(=O)OC)C1c1cc(OC)c(OC)c(OC)c1 (stereo unspecified),6,1,0.9,1
CCn1c(SCC(=O)Nc2ccc3c(c2)oc2ccccc23)nnc1-c1ccc(N)cc1,78*,31,0.2,0.7
CCCOc1ccc2c3c(c(=O)oc2c1)CCCC3,33,59*,0.7,0.4
CC12CCC(C(=O)NCc3ccc4c(c3)OCO4)(CC1=O)C2(C)C (stereo unspecified),3,47,1,0.5
SMILES,CYP2C9 inhib,CYP2C19 inhib,CYP2C9 act,CYP2C19 act
O=C(O)CSc1nnc(-c2ccncc2)n1CCc1ccccc1,4,5,1,0.9
N/N=c1\sc2ccccc2n1-c1ccccc1,10,36,0.9,0.6
CC(=O)Nc1ccc(Cc2ccncc2)cc1,87*,97*,0.1,0
CCN(CC)S(=O)(=O)c1ccc(N2CCN(S(=O)(=O)c3ccc4c(c3)OCCO4)CC2)nc1,44,29,0.6,0.7
CCNc1nc(OCCNS(=O)(=O)c2cc(C)ccc2C)nc(N(C)C)n1,18,58*,0.8,0.4
Cc1ccc(NC(=O)CNc2cccc(C)c2C)c(C)c1,52*,64*,0.5,0.4
Cc1ccc(OCC2Cn3c(nc4c3c(=O)[nH]c(=O)n4C)O2)cc1 (stereo unspecified),-24,-15,1.2,1.1
O=C(CCNS(=O)(=O)c1cccc2nonc12)N1CCN(c2cccc(Cl)c2)CC1,15,68*,0.8,0.3
CCOc1cc(S(=O)(=O)N2CCOCC2)ccc1F,-41,57*,1.4,0.4
CCOC(=O)c1cnn(-c2ccccc2)c1NC(=O)c1ccccc1,31,9,0.7,0.9
O=C(O)/C(=C\c1ccco1)NC(=O)c1cccc2ccccc12,9,14,0.9,0.9
CCOc1cc(/C=N/NC(N)=O)cc(Br)c1OCC(=O)Nc1ccccc1C,82*,59*,0.2,0.4
